Several values for one entry are separate records, joined by “and”; a condition that tells them apart may be missing. Equal values may be shown once. Activity calls are given as the source filed them.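 Rule for the calls, unless noted: active = compounds whose cell count with miR-34 switched on is under 0.7 times the count with it off; inactive = the rest.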
Assays:
[1] = liver-stage malaria parasite growth inhibition, primary screen, cell-based, HepG2, luciferase luminescence, HepG2 viability (AID 624349; in the data active = parasite load remaining mostly below about 12%, no sharp cut-off; inactive = mostly above about 10%;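 note: 100% = mean of DMSO negative control wells on the same plate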); details: P. berghei liver stage in HepG2, luciferase luminescence, concentration not given here; parasite load remaining: stronger effect = lower value; viability: measured here: HepG2 viability without parasites
[2] = stimulators of nuclear beta-catenin in C2C12, primary screen, imaging, WNT3A-conditioned medium, mouse C2C12, NPC library (AID 1117326; in the data active = nuclear beta-catenin stimulation mostly above about 4.2%, no sharp cut-off; inactive = mostly below about 10%); details: stronger effect = higher value
[3] = stimulators of insulin release from INS-1E, primary screen, cell-based, 5 mM glucose, NPC library (AID 1117329;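 active = compound raises insulin release from rat beta cells at 5 mM glucose, no numeric limit stated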); details: rat INS-1E insulin secretion, at 10 µM, stronger effect = higher value
[4] = growth inhibition of GSK3B-pretreated HCT116 cells – cell-based, CellTiter-Glo, 0.2 to 20 µM (AID 1117336;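 active = compounds lowering colon cancer cell viability after pretreatment blocking the GSK3B kinase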); details: HCT116 viability after GSK3B inhibitor, at 20 µM, stronger effect = higher value
[5] = inhibition of endothelial tube formation, primary screen, imaging, VEGF stimulated, CD31 staining, tube area, NPC library (AID 1117340;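 active = compound that reduces growth-factor-driven endothelial tube area in a mixed cell culture, no cutoff stated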); details: VEGF-stimulated ADSC/ECFC co-culture, at 10 µM, stronger effect = higher value
[6] = glucagon-like peptide 1 release enhancers, primary assay, NCI-H716 cell line, NPC library (AID 1117341;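 active = compound raises GLP1 secretion from the human gut endocrine cells, with no numeric limit stated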); details: NCI-H716 cells, at 10 µM, stronger effect = higher value
[7] = HCT116 colon cancer cell growth inhibition, primary screen, CellTiter-Glo luminescence, NPC library (AID 1117342;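 active = compounds that lower survival of HCT116 colon cancer cells in the luminescence readout, no numeric limit stated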); details: at 20 µM (top of the series)
[8] = CellTiter-Glo luminescent readout of SW480 viability loss, NPC library primary (AID 1117343;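 active = compounds that lower viability of the colon cancer cells in the luminescence readout, with no numeric limit stated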); details: CellTiter-Glo luminescence; at 20 µM (top of the series) unless noted
[9] = decreased DLD-1 cellular survival, CellTiter-Glo luminescent readout, NPC compound collection, primary HTS (AID 1117346;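 active = compounds that lower survival of DLD-1 colon cancer cells in the luminescence readout, no cutoff given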); details: DLD-1 viability, CellTiter-Glo luminescence; at 20 µM (top of the series)
[10] = differential killing of epithelial or mesenchymal cells, primary screen, imaging, PC-3E GFP, TEM4-18 mCherry, co-culture (AID 1345086;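 active = compounds killing one labelled cell type while sparing the other, by normalised counts and ratio limits, not self-fluorescent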;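 for all read-outs here: cells exposed to compound for 72 h before imaging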;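 for red/green cell ratio (normalised): normalised mesenchymal count divided by normalised epithelial count so high means epithelial killing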); details: imaging cell counts, at 1 µM; for red/green cell ratio (normalised): actives lie on both sides, counts scaled to control wells, 1 = unselective
[11] = sensitizers of A549 cells to miR-34 induction, primary screen, imaging, A549 dox-inducible miR-34, nuclei and caspase counts (AID 1347080); details: A549 miR-34 inducible, Hoechst nuclei count, 48 h
[12] = survival rescue of mitochondrial mutant cells in low glucose, primary screen, MELAS cybrids, Rieske KO mouse fibroblasts, CellTiter-Glo (AID 1508586;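 active = mean z-score across replicates of 1.96 or higher in either the MELAS or the Rieske mutant cell line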;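 note: z relative to plate mean and SD of compound and empty wells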)
[13] = LFS_MB_P medulloblastoma growth inhibition, cell-based, chromothripsis tumors, cisplatin or BGB combos (AID 1671449; in the data active = inhibition above about 80%;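 note: cells exposed for 96 hours; 0% = vehicle DMSO and 100% = killing by high DMSO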); details: LFS_MB_P medulloblastoma cells
[14] = HDN33 neuroblastoma growth inhibition, cell-based, chromothripsis tumors, cisplatin or BGB combos (AID 1671450; in the data active = inhibition above about 80%;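 note: cells exposed to compound for four days; 0% = vehicle DMSO and 100% = cell killing by high DMSO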); details: HDN33 neuroblastoma cells, stronger effect = higher value
[15] = ICB984 medulloblastoma cell growth inhibition, synergistic combos for chromothripsis tumors, cisplatin or BGB combos (AID 1671451; call rule not given here;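 note: cells exposed for 96 hours before readout; 0% = vehicle DMSO and 100% = killing by high DMSO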); details: ICB984 medulloblastoma cells, drug combinations, stronger effect = higher value
[16] = HTB85 osteosarcoma cell growth inhibition, synergistic combos for chromothripsis tumors, BGB or cisplatin IC20 combos (AID 1671453; in the data active = inhibition above about 80%;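 note: cells exposed for 96 hours before readout; 0% = vehicle DMSO and 100% = high DMSO killing control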); details: HTB85 osteosarcoma cells, drug combinations, stronger effect = higher value
[17] = MDA-MB-436 breast carcinoma cell growth inhibition, synergistic combos for chromothripsis tumors, BGB or cisplatin combos (AID 1671458; call rule not given here;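 note: cells exposed for 96 hours; 0% = vehicle DMSO and 100% = killing by high DMSO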); details: MDA-MB-436 breast carcinoma growth inhibition, drug combinations, stronger effect = higher value
[18] = hESC survival regulators, cell-based (AID 493140; call rule not given here;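 note: cells exposed to compounds for four days before counting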); details: human embryonic stem cell survival screen; stronger effect = higher value
[19] = biological target: NAD(+) hydrolase SARM1 (Homo sapiens) (UniProt Q6SZW1); test: SARM1 TIR NADase inhibitors, cell lysate, NAD-Glo luminescence (AID 1508614;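 active = compound whose remaining NAD level is above about 45 nM, limit read from the data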;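 note: higher remaining NAD means stronger inhibition of SARM1 NADase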); details: SAM-TIR HEK293T lysate NADase, at 1 µM, stronger effect = higher value
[20] = measured here: epithelial PC-3E GFP cell survival
[21] = measured here: mesenchymal TEM4-18 mCherry cell survival
[22] = stronger effect = lower value, cell number ratio, induced over uninduced
[23] = measured here: relative caspase fold change +Dox/-Dox
[24] = measured here: total cells with miR-34 induction, stronger effect = lower value
[25] = measured here: total cells without miR-34 induction
[26] = MELAS cybrid survival, CellTiter-Glo 48 h, stronger effect = higher value
[27] = Rieske KO mouse fibroblast survival, CellTiter-Glo 72 h

Chain of NAD(+) hydrolase SARM1 (Homo sapiens) (Q6SZW1 whole entry, looked up): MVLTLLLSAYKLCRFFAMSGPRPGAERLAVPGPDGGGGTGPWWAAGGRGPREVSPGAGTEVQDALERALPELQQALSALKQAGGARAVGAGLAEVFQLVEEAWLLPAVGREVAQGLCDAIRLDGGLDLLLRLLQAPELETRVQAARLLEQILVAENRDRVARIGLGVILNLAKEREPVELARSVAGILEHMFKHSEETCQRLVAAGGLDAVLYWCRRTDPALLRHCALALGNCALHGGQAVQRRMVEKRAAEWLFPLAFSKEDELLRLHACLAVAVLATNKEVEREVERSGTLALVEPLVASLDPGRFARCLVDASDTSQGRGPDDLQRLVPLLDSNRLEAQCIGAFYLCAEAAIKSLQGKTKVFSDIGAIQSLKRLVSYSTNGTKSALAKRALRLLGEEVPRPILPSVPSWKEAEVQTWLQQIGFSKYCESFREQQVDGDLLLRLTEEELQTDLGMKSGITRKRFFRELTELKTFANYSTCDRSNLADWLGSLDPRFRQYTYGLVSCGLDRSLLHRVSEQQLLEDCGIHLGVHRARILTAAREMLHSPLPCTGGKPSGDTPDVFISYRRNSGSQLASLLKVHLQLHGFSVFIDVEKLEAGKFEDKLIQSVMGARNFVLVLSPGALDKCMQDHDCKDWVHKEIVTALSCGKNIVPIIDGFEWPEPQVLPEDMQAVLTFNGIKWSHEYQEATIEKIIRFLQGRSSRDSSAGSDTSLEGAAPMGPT

Structure (SMILES): CN1CCN(c2c(F)cc3c(=O)c(C(=O)O)cn(CCF)c3c2F)CC1
- parasite load remaining [1]: 13% (inactive)
- viability [1]: 62.5%
- nuclear beta-catenin stimulation ([2]; at 10 µM): 0.3% (inactive)
- nuclear beta-catenin stimulation ([2]; stimulation, at 2 µM): 0.9%
- insulin secretion stimulation [3]: -1% (inactive)
- viability decrease [4]: -13.8% (inactive)
- tube area decrease [5]: 12.8% (inactive)
- GLP1 secretion stimulation [6]: 7.1% (inactive)
- inhibition of viability [7]: 4.1% (inactive)
- viability decrease (inhibition) [8]: 4.9% (inactive)
- viability decrease (inhibition) [9]: -10.7% (inactive)
- red/green cell ratio (normalised) [10]: 1.08 (inactive)
- normalised cell number [10, 20]: 1.16
- normalised cell number [10, 21]: 1.24
- fold change [11, 22]: 0.864 (inactive)
- fold change [11, 23]: 1.53
- cell count [11, 24]: 9860
- cell count [11, 25]: 11400
- z-score [12, 26]: -0.514 (inactive) and -0.443 (inactive)
- z-score [12, 27]: -0.857 and -0.453
- inhibition ([13]; at 0.5 µM, stronger effect = higher value): 2.95% (inactive)
- inhibition ([13]; measured here: combination with BGB IC20, at 0.005 µM): 20.9%
- inhibition ([13]; measured here: combination with BGB IC40, at 0.005 µM): 16.6%
- inhibition ([13]; measured here: combination with BGB IC40, at 0.05 µM): 22.7%
- inhibition ([13]; measured here: combination with cisplatin, at 0.5 µM, stronger effect = higher value): -9.55%
- inhibition ([13]; measured here: combination with cisplatin, at 5 µM, stronger effect = higher value): 1.02%
- inhibition ([14]; BGB combo, at 5 µM): 17.4%
- inhibition ([14]; at 0.5 µM): 15.1% (inactive)
- inhibition ([14]; cisplatin combo, at 5 µM): 34.1%
- inhibition ([14]; measured here: with BGB IC20 combination, at 0.5 µM): 12.4%
- inhibition ([14]; measured here: with cisplatin IC20 combination, at 0.5 µM): 22.9%
- inhibition ([14]; single agent, at 5 µM): 6.61%
- inhibition ([15]; BGB IC20 combo, at 0.005 µM): 3.45%
- inhibition ([15]; BGB IC40 combo, at 0.005 µM): 12%
- inhibition ([15]; BGB IC40 combo, at 0.05 µM): 3.66%
- inhibition ([15]; at 0.5 µM): -15.4% (inactive)
- inhibition ([15]; cisplatin combo, at 0.05 µM): 0.969%
- inhibition ([15]; cisplatin combo, at 0.5 µM): -17.2%
- inhibition ([15]; cisplatin combo, at 5 µM): -29.4%
- inhibition ([15]; measured here: 5 uM single agent, at 5 µM): -20.3%
- inhibition ([16]; at 0.5 µM): 2.85% (inactive)
- inhibition ([16]; measured here: with BGB IC20, at 0.5 µM): 3.83%
- inhibition ([16]; measured here: with BGB IC20, at 5 µM): 4.56%
- inhibition ([16]; measured here: with cisplatin IC20, at 0.5 µM): -12%
- inhibition ([16]; measured here: with cisplatin IC20, at 5 µM): -2.52%
- inhibition ([16]; single agent, at 5 µM): 7.25%
- inhibition ([17]; at 0.5 µM): 2.48% (inactive)
- inhibition ([17]; measured here: BGB combination, at 0.5 µM): 6.04%
- inhibition ([17]; measured here: BGB combination, at 5 µM): -1.46%
- inhibition ([17]; measured here: cisplatin combination, at 0.5 µM): -0.921%
- inhibition ([17]; measured here: cisplatin combination, at 5 µM): -0.504%

Structure (SMILES): C#CCN(C)CCCOc1ccc(Cl)cc1Cl
- survival [18]: 8.67 (inactive)
- parasite load remaining [1]: 88.7% (inactive) and 89.7% (inactive)
- viability [1]: 100% and 71.8%
- nuclear beta-catenin stimulation ([2]; at 10 µM): 0.3% (inactive)
- nuclear beta-catenin stimulation ([2]; stimulation, at 2 µM): -0.5%
- insulin secretion stimulation [3]: -2.3% (inactive)
- viability decrease [4]: -91.8% (inactive)
- tube area decrease [5]: 22.3% (inactive)
- GLP1 secretion stimulation [6]: -0.5% (inactive)
- inhibition of viability [7]: 2.63% (inactive)
- viability decrease (inhibition) [8]: 48.3% (inactive)
- viability decrease (inhibition) [9]: 13.7% (inactive)
- red/green cell ratio (normalised) [10]: 1 (inactive)
- normalised cell number [10, 20]: 1.14
- normalised cell number [10, 21]: 1.14
- fold change [11, 22]: 1.02 (inactive) and 0.917 (inactive) and 0.833 (inactive)
- fold change [11, 23]: 0.924 and 0.754 and 1.44
- cell count [11, 24]: 9600 and 8700 and 8160
- cell count [11, 25]: 9370 and 9480 and 9800
- z-score [12, 26]: 0.667 (inactive)
- z-score [12, 27]: 0.294
- remaining NAD [19]: 10 nM (inactive)

Structure (SMILES): CC(C)(Oc1ccc(C2CC2(Cl)Cl)cc1)C(=O)O (stereo not given)
- survival [18]: 3.17 (inactive)
- parasite load remaining [1]: 67% (inactive)
- viability [1]: 69.5%
- nuclear beta-catenin stimulation ([2]; at 10 µM): -1.2% (inactive)
- nuclear beta-catenin stimulation ([2]; stimulation, at 2 µM): -1%
- insulin secretion stimulation [3]: -1.6% (inactive)
- viability decrease [4]: 0.1% (inactive)
- tube area decrease [5]: -3% (inactive)
- GLP1 secretion stimulation [6]: 1.4% (active)
- inhibition of viability [7]: -3.5% (inactive)
- viability decrease (inhibition) [8]: -7.2% (inactive)
- viability decrease (inhibition) [9]: -11.1% (inactive)
- red/green cell ratio (normalised) [10]: 1.11 (inactive)
- normalised cell number [10, 20]: 1.15
- normalised cell number [10, 21]: 1.28
- fold change [11, 22]: 1.01 (inactive) and 0.95 (inactive) and 0.923 (inactive)
- fold change [11, 23]: 2.14 and 0.705 and 0.604
- cell count [11, 24]: 9720 and 9780 and 8880
- cell count [11, 25]: 9650 and 10300 and 9610
- z-score [12, 26]: -0.289 (inactive) and 0.864 (inactive)
- z-score [12, 27]: -0.625 and 0.179
- remaining NAD [19]: 10 nM (inactive)

Source: PubChem BioAssay
